Source: PubChem BioAssay (Tox21)
Records with an inconclusive call do not appear. Activity calls are given as the source filed them. Unless noted, calls come from the whole dose curve; as a rule, active = well fitted curve in the direction sought with a large enough effect in the repeat runs; inconclusive = weak or mixed curves; inactive = no such curve, though single readings can be large; an effect the other way counts as inactive or inconclusive.

What was measured:
[1] = qHTS assay to identify small molecule antagonists of the sonic hedgehog signaling (Shh) pathway (AID 1259369; calls by dose curve; note: nearly all actives have a fitted effect of over 45% in size)
Summary of the method: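 Luminescence readout: firefly Luc under Gli1 response element in 3T3Gli1-Luc cells (NIH/3T3 clone). Antagonist mode, stimulation by conditioned medium; compound exposure 24hr at 37 C, 5% CO2.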

[2] = target: Estrogen receptor beta (Homo sapiens) (UniProt Q92731); experiment: qHTS assay to identify small molecule agonists of the estrogen receptor beta (ER-beta) signaling pathway (AID 1259377; active = well fitted activation curve with a large enough effect in the signal ratio in the repeat runs, not every such curve was filed as active; the % refers to the signal ratio)
Summary of the method: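 Read-out: beta-lactamase FRET fluorescence. Cell line: ER-beta-UAS-bla HEK293T in 2% charcoal-stripped FBS. Exposure: 16 hr at 37C. Substrate step: 2 h at room temperature.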

[3] = target: Estrogen receptor beta (Homo sapiens) (UniProt Q92731); experiment: qHTS assay to identify small molecule antagonists of the estrogen receptor beta (ER-beta) signaling pathway (AID 1259378; active = well fitted inhibition curve with a large enough effect in the signal ratio in the repeat runs, not every such curve was filed as active; the % refers to the signal ratio)
Summary of the method: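 ER-beta-UAS-bla HEK293T (GripTite) cells in 2% charcoal-stripped FBS medium were preincubated 6 hr at 37C, dosed with compound, then stimulated with 1 nM E2 (final) for 16 hr; beta-lactamase reporter read by B/G FRET fluorescence after 2 hr substrate loading.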

[4] = qHTS assay to identify small molecule agonists of the androgen receptor (AR) signaling pathway in the presence of an antagonist - cell viability counter screen (AID 1259379);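 note: MDA-kb2 human breast cancer cells carrying an MMTV luciferase reporter; series mostly up to about 92 µM; nearly all actives have a fitted effect of over 25% in size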
Summary of the method: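 Viability counter screen: CellTiter-Fluor fluorescence, measured in the same wells as the luciferase read-out. MDA-kb2 cells, 3,000/well, with nilutamide at 3.0uM final and compounds at 15 concentrations, 16 hr at 37C, 0% CO2.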

[5] = qHTS assay to identify small molecule agonists of the estrogen receptor beta (ER-beta) signaling pathway - cell viability counter screen (AID 1259380); note: nearly all actives have a fitted effect of over 30% in size
Summary of the method: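 Luminescence read-out (CellTiter-Glo, 30 min, room temp) taken in the same wells as the beta-lactamase reporter assay; ER-beta-UAS-bla HEK293T cells exposed to DMSO-dissolved compounds for 16 hr at 37C in 2% charcoal-stripped FBS medium.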

[6] = target: Androgen receptor (Homo sapiens) (UniProt P10275); experiment: qHTS assay to identify small molecule agonists of the androgen receptor (AR) signaling pathway in the presence of an antagonist (AID 1259381; calls by dose curve; note: nearly all actives have a fitted effect of over 15% in size)
Summary of the method: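 Luciferase read-out (ONE-Glo, 30min room temperature) in MDA-kb2 MMTV-reporter cells; agonist mode run in presence of AR antagonist nilutamide, 3.0uM final. Compounds tested as 15-point series, 16hr exposure at 37C, 0% CO2.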

[7] = qHTS assay to identify small molecule antagonists of the estrogen receptor beta (ER-beta) signaling pathway - cell viability counter screen (AID 1259382); note: series mostly up to about 92 µM; nearly all actives have a fitted effect of over 55% in size
Summary of the method: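 Luminescent ATP read-out (CellTiter-Glo, 30 min, RT) taken in the same wells as the bla reporter assay. HEK293T ER-beta-UAS-bla cells in 2% charcoal-stripped FBS were exposed to compounds with 1nM E2 for 16 hr at 37C.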

[8] = target: Estrogen receptor (Homo sapiens) (UniProt P03372); experiment: qHTS assay to identify small molecule agonists of the estrogen receptor alpha (ER-alpha) signaling pathway in the presence of an antagonist (AID 1259383; calls by dose curve; note: top concentration of the series differs between compounds; nearly all actives have a fitted effect of over 15% in size)
Summary of the method: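 Luciferase luminescence (ONE-Glo, 30min at room temperature) measured in VM7Luc4E2 cells after 22hr compound exposure at 15 concentrations, with 10.0nM ICI-182,780 final present; cells express endogenous ER-alpha and carry four EREs upstream of luciferase.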

[9] = qHTS assay to identify small molecule agonists of the estrogen receptor alpha (ER-alpha) signaling pathway in the presence of an antagonist - cell viability counter screen (AID 1259386);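 note: series mostly up to about 92 µM; cells exposed to compounds for 22 h at 37 °C before the viability read; nearly all actives have a fitted effect of over 30% in size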
Summary of the method: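 Read-out: CellTiter-Fluor fluorescence after 1hr reagent incubation, measured in the same wells as the luciferase readout. VM7Luc4E2 cells were exposed to 15 compound concentrations with 10.0nM ICI-182,780 for 22hr at 37C.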

[10] = target: Progesterone receptor (Homo sapiens) (UniProt P06401); experiment: qHTS assay to identify small molecule antagonists of the progesterone receptor (PR) signaling pathway (AID 1346795; active = well fitted inhibition curve with a large enough effect in the signal ratio in the repeat runs, not every such curve was filed as active; the % refers to the signal ratio)
Summary of the method: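 In HEK293T cells bearing the PR-UAS-bla reporter, compound effects on promegestone-driven (1 nM) beta-lactamase expression are assessed after 16 hr using a fluorescent FRET substrate incubated 2 hr at room temperature.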

[11] = qHTS assay to identify small molecule antagonists of the progesterone receptor (PR) signaling pathway - cell viability counter screen (AID 1346798); note: series mostly up to about 92 µM; nearly all actives have a fitted effect of over 50% in size
Summary of the method: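 Following a 4 hr attachment, PR-UAS-bla HEK293T cells in charcoal-stripped FBS medium were exposed to compounds with R5020 for 16 hr; CellTiter-Glo was added and luminescence read after 30 min at room temperature.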

[12] = qHTS assay to identify small molecule antagonists of the TGF-beta/Smad signaling pathway - cell viability counter screen (AID 1346824); note: nearly all actives have a fitted effect of over 50% in size
Summary of the method: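 SBE-bla HEK 293T cells were plated overnight at 37 C, then given compounds in DMSO plus TGF-beta1 (added as 0.25 ng/mL solution) for 5 hr. After the bla read, CellTiter-Glo was added to the same wells and luminescence read after 30 min at room temperature.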

[13] = qHTS assay to identify small molecule agonists of the TGF-beta/Smad signaling pathway - cell viability counter screen (AID 1346829); note: top concentration of the series differs between compounds; nearly all actives have a fitted effect of over 45% in size
Summary of the method: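 HEK 293T SBE-bla line, 5 hr compound exposure at 37 C, multiplexed CellTiter-Glo viability read by luminescence.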

[14] = qHTS assay to identify small molecule agonists of the TGF-beta/Smad signaling pathway (AID 1346859; active = well fitted activation curve with a large enough effect in the signal ratio in the repeat runs, not every such curve was filed as active; the % refers to the signal ratio; note: series mostly up to about 77 µM)
Summary of the method: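 Each well held 4,000 SBE-bla HEK 293T cells incubated overnight before compound addition; 5 hr later the cleavable FRET substrate went on for 2 hr at room temperature, and fluorescence was read at two emissions.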

[15] = qHTS assay to identify small molecule agonists or antagonists of the thyroid stimulating hormone receptor (TSHR) signaling pathway - wild type cell line counter screen (AID 1259384; calls by dose curve)
Summary of the method: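 Wild-type HEK293 cells were plated 18 h at 37 C/5% CO2, pin-dosed with compound plus Ro20-1724 medium, held 30 min at room temperature, then given cAMP-d2 and anti-cAMP-cryptate; fluorescence was read after 1 h. Fifteen concentrations, triplicate.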

[16] = target: Progesterone receptor (Homo sapiens) (UniProt P06401); experiment: qHTS assay to identify small molecule agonists of the progesterone receptor (PR) signaling pathway (AID 1346784; calls by dose curve; note: nearly all actives have a fitted effect of over 30% in size)
Summary of the method: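 Compounds were tested for PR agonism in HEK 293T cells bearing a beta-lactamase gene under UAS control. Treatment lasted 16 hr at 37C; signal came from fluorescence of a FRET substrate.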

[17] = qHTS assay to identify small molecule agonists of the progesterone receptor (PR) signaling pathway - cell viability counter screen (AID 1346799; calls by dose curve; note: nearly all actives have a fitted effect of over 45% in size)
Summary of the method: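 Here, 3,000 PR-UAS-bla HEK293T cells per well were treated with compounds for 16 hr after a 6 hr preincubation at 37C and 5% CO2; cell viability is the CellTiter-Glo luminescence signal.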

[18] = target: Thyrotropin-releasing hormone receptor (Homo sapiens) (UniProt P34981); experiment: qHTS assay to identify small molecule antagonists of the thyrotropin-releasing hormone receptor (TRHR) signaling pathway (AID 1346877; active = well fitted inhibition curve with a large enough effect in the repeat runs, not every such curve was filed as active; note: series mostly up to about 51 µM)
Summary of the method: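 HEK293/TRHR cells, 18 h, 37 °C; Ca2+ dye 2 h; cpd 5 min RT; TRH 1 nM final; fluorescence read 3 min, 1 s intervals; 15 concs, triplicate.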

[19] = target: Thyrotropin-releasing hormone receptor (Homo sapiens) (UniProt P34981); experiment: qHTS assay to identify small molecule agonists of the thyrotropin-releasing hormone receptor (TRHR) signaling pathway (AID 1346891; calls by dose curve; note: series mostly up to about 58 µM)
Summary of the method: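 Screening of agonists relied on calcium signalling in HEK293 cells expressing human TRHR: dye loading 2 h at 37 °C preceded compound addition and a 3-min fluorescence time course.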

[20] = target: Thyrotropin receptor (Homo sapiens) (UniProt P16473); experiment: qHTS assay to identify small molecule antagonists of the thyroid stimulating hormone receptor (TSHR) signaling pathway (AID 1259385; calls by dose curve; note: nearly all actives have a fitted effect of over 20% in size)
Summary of the method: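 TSHR-HEK293 cells were plated and held 18 h at 37C/5% CO2, then given compound plus Ro20-1724 and stimulated with TSH at 1.5 ng/mL final. After 30 min at room temperature, cAMP was detected with cAMP-d2/anti-cAMP-cryptate (1 h) by fluorescence.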
% is set by controls: 0 for no effect and ±100 for the full control effect.

Chain of Thyrotropin-releasing hormone receptor (Homo sapiens) (P34981 whole entry, looked up): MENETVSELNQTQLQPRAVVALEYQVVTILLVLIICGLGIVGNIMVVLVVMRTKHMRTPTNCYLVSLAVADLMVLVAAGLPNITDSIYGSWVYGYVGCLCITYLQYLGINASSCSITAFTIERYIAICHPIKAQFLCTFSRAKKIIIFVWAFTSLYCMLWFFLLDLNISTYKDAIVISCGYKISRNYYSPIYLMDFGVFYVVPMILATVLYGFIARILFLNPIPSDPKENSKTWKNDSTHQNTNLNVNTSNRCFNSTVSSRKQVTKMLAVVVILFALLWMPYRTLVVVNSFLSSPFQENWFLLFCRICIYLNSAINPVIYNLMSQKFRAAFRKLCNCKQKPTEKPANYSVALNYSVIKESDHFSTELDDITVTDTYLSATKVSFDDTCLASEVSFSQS
Chain of Estrogen receptor beta (Homo sapiens) (Q92731 whole entry, looked up): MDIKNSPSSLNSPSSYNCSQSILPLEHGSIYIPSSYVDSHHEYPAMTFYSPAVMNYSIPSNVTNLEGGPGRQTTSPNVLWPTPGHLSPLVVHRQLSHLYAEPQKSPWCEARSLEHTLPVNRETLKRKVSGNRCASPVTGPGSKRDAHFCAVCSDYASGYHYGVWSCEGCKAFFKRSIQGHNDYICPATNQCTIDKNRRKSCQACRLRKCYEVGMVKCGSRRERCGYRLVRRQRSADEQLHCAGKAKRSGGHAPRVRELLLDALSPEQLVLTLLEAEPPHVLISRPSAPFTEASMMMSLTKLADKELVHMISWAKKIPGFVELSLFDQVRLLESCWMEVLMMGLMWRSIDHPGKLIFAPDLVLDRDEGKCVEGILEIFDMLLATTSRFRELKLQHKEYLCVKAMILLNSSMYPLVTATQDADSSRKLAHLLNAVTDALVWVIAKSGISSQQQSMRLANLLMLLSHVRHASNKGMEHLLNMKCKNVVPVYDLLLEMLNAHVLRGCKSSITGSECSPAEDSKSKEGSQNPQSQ
Chain of Androgen receptor (Homo sapiens) (P10275 whole entry, looked up): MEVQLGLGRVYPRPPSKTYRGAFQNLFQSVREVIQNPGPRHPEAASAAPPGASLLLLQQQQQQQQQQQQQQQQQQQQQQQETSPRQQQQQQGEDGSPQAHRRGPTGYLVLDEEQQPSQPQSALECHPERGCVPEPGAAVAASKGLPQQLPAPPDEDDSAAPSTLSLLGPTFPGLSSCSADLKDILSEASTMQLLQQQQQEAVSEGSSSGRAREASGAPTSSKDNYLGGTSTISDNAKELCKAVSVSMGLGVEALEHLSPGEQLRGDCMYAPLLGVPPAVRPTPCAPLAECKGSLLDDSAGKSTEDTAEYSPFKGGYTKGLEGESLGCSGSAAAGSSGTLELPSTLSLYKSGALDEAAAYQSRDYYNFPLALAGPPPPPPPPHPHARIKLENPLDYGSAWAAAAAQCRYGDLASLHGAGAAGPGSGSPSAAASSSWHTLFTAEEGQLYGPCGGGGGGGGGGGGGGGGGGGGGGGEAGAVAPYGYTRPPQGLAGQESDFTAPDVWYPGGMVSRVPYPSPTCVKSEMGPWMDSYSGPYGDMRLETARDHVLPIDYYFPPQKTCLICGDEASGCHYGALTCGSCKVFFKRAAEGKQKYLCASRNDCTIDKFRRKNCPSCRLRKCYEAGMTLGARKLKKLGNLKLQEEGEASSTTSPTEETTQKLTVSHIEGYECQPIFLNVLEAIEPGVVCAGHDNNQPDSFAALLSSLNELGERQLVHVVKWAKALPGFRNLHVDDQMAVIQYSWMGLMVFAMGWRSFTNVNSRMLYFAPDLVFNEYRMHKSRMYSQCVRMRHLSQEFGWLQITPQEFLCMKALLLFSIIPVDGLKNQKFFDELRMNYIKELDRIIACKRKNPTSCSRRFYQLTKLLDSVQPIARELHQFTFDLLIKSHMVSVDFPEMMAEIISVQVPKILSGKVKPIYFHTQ
Chain of Estrogen receptor (Homo sapiens) (P03372 whole entry, looked up): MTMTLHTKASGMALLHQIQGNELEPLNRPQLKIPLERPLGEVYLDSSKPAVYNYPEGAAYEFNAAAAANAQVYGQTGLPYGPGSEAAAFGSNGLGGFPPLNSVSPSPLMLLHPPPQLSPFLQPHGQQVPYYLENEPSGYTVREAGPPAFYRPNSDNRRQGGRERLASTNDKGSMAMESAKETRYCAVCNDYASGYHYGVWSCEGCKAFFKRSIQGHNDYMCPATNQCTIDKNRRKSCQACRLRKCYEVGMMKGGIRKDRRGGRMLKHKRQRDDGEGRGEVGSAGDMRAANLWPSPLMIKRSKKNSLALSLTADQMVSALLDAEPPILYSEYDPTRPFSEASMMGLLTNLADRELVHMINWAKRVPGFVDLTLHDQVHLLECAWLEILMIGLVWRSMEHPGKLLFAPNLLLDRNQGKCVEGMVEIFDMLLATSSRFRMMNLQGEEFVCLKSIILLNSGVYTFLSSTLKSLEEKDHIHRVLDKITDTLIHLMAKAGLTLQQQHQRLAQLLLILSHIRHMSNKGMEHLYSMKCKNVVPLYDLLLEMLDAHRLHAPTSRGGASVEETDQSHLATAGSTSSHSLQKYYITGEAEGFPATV
Chain of Progesterone receptor (Homo sapiens) (P06401 whole entry, looked up): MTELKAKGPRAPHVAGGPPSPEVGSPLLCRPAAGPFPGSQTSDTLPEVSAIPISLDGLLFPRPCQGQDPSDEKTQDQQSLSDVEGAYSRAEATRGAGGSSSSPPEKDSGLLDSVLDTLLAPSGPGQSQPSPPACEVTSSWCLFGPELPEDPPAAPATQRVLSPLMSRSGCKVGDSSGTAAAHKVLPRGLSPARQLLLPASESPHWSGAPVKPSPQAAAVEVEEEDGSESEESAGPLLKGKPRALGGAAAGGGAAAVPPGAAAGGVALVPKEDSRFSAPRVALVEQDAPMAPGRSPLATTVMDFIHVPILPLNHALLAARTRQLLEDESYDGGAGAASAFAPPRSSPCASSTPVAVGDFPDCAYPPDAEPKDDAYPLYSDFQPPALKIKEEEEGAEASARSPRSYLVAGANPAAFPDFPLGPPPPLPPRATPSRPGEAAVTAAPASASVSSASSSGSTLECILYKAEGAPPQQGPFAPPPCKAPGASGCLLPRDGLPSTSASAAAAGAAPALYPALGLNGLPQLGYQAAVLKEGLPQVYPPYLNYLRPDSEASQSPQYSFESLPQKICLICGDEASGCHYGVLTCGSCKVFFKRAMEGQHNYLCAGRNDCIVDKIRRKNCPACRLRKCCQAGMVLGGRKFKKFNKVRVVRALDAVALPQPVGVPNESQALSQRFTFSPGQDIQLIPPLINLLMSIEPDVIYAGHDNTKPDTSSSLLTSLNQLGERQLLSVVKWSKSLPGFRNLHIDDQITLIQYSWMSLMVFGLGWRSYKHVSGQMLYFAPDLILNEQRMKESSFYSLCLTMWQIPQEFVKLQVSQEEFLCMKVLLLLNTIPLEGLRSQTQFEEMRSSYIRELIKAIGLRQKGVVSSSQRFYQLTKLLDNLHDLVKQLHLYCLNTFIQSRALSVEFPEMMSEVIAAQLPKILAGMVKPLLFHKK
Chain of Thyrotropin receptor (Homo sapiens) (P16473 whole entry, looked up): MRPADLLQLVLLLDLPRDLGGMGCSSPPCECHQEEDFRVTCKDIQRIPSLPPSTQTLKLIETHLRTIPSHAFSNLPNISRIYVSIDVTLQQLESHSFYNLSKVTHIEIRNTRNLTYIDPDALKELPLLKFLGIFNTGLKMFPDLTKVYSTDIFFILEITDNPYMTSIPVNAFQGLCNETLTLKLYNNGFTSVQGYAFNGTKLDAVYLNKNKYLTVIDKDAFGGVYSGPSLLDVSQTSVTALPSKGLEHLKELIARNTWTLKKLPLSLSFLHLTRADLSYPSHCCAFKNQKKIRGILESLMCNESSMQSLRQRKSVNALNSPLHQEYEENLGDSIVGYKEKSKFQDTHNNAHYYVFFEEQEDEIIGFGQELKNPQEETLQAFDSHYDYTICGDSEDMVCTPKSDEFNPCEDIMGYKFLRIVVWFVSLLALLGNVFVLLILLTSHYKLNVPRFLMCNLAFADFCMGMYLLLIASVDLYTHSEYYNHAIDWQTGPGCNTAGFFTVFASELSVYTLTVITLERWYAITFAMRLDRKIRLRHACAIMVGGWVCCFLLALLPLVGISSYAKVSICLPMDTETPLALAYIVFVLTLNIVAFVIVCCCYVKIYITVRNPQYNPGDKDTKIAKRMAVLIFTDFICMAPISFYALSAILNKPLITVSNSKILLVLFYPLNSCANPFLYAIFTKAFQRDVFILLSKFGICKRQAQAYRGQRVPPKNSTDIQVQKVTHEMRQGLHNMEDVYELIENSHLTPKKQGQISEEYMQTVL

CCCCCCOC(=O)CC(CC(=O)OCCCCCC)(OC(=O)CCC)C(=O)OCCCCCC
inactive: Potency [1] | outcome [2] | Potency [3] | Potency [4] | Potency [5] | Potency [6] | Potency [7] | Potency [8] | outcome [9] | Potency [10] | Potency [11] | outcome [12] | outcome [13] | outcome [14]

CCN(CC)S(=O)(=O)c1ccc(C(=O)O)cc1
inactive: Potency [1] | outcome [2] | Potency [3] | Potency [4] | Potency [5] | Potency [7] | Potency [8] | outcome [15] | outcome [9] | Potency [16] | Potency [10] | Potency [11] | Potency [17] | outcome [12] | outcome [13] | outcome [14] | outcome [18] | outcome [19]

C[C@H](O)C(=O)Nc1c(I)c(C(=O)NC(CO)CO)c(I)c(C(=O)NC(CO)CO)c1I
inactive: Potency [1] | outcome [2] | Potency [3] | Potency [4] | Potency [5] | Potency [7] | Potency [8] | outcome [15] | outcome [9] | Potency [16] | Potency [10] | Potency [11] | Potency [17] | outcome [12] | outcome [13] | outcome [14]

CC(C)[N+](C)(C)CC(O)COc1cccc2ccccc12 (stereo not given)
inactive: Potency [1] | outcome [2] | Potency [3] | Potency [4] | Potency [5] | Potency [7] | Potency [8] | outcome [15] | Potency [20] | outcome [9] | Potency [16] | Potency [10] | Potency [17] | outcome [12] | outcome [13] | outcome [14] | outcome [18] | outcome [19]

C1CCCCCCCCCCC1
inactive: activity change, negative = inhibition [1] 13.4% [at 19 µM] | activation [2] -0.402% [at 19 µM] | activity, negative = inhibition [3] 0.969% [at 19 µM] | activity change, negative = cytotoxicity [4] -1.18% [at 19 µM] | activity change, negative = cytotoxicity [5] -0.0692% [at 19 µM] | Potency [6] | activity change, negative = cytotoxicity [7] 1.11% [at 19 µM] | activation [8] -2.76% [at 19 µM] | cAMP activity change [15] -4.57% [at 18.9 µM] | activity change, negative = inhibition [20] -0.259% [at 19 µM] | activation [16] -0.689% [at 19 µM] | activity change, negative = inhibition [10] 0.992% [at 18.9 µM] | activity change, negative = cytotoxicity [11] 8.3% [at 18.9 µM] | activity change, negative = cytotoxicity [17] 1.68% [at 19 µM] | viability change, negative = cytotoxic [12] 13% [at 15.8 µM] | activity change, negative = cytotoxicity [13] 5.27% [at 15.8 µM] | activation [14] 1.5% [at 15.8 µM] | activity, negative = inhibition [18] -13.6% [at 10.5 µM] | activation [19] 1.06% [at 11.8 µM]

NC(N)=NS(=O)(=O)c1ccc(N)cc1
inactive: Potency [1] | outcome [2] | Potency [3] | Potency [4] | Potency [5] | Potency [6] | Potency [7] | Potency [8] | outcome [15] | outcome [9] | Potency [16] | Potency [10] | Potency [11] | Potency [17] | outcome [12] | outcome [13] | outcome [14]

Cc1nccn1CC1CCc2c(c3ccccc3n2C)C1=O (stereo not given)
inactive: Potency [1] | outcome [2] | Potency [3] | Potency [4] | Potency [5] | Potency [7] | Potency [8] | outcome [15] | outcome [9] | Potency [16] | Potency [10] | Potency [11] | Potency [17] | outcome [12] | outcome [13] | outcome [14] | outcome [18] | outcome [19]
